Bioassay records: PubChem BioAssay, National Center for Advancing Translational Sciences (NCATS)
Rows were chosen to be rich in hits. Some 7.4% of all compounds tested hit in one or more screens of this group.
Rab9 prom act = activates the Rab9 promoter; Huh7 Rab9 promoter-luciferase reporter, luminescence, 24 h; Potency, µM (titrated, usually from 9.22 µM), without a hit: at the highest dose activation, negative = inhibition, hits mostly activators; actives 2.8% (n = 320,000); AID 485297; further: % of control where 0% means no effect; nearly all actives have a fitted effect of over 60% in size
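Steps: seed 1500 Huh7 Rab9-luc cells per well, rest 2 h at 37 °C; add compound in DMSO; incubate 24 h; add luciferase reagent, 10 min ambient; read luminescence.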
NPC1 promoter act = activates the NPC1 promoter; Huh7 NPC1 promoter luciferase reporter, 24 h; Potency, µM (doses to about 9.22 µM), for inactives: at the top dose activation, actives largely listed as activators; actives 2.4% (n = 320,000); further: % of control where 0% means no effect; nearly all actives have a fitted effect of over 60% in size
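Stably transfected Huh7 (NPC1 promoter→luciferase), 1500 cells/well in Opti-MEM + 10% FBS, 2 h settle, then compound 24 h at 37 °C. Luminescence after 10 min with Amplite reagent.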
FLuc counter = inhibits or activates purified firefly luciferase, miR-21 counter-screen | P08659 | purified FLuc, Km substrates, luminescence inhibition | Potency, µM (series often up to 57.5 µM), for inactives: at the highest dose activity change, negative = inhibition, actives largely listed as inhibitors | actives 6.9% (n = 360,000);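 further: plate controls were vehicle for no effect and reference inhibitor for full effect; nearly all actives have a fitted effect of over 55% in size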
Target sequence (P08659 whole entry, looked up): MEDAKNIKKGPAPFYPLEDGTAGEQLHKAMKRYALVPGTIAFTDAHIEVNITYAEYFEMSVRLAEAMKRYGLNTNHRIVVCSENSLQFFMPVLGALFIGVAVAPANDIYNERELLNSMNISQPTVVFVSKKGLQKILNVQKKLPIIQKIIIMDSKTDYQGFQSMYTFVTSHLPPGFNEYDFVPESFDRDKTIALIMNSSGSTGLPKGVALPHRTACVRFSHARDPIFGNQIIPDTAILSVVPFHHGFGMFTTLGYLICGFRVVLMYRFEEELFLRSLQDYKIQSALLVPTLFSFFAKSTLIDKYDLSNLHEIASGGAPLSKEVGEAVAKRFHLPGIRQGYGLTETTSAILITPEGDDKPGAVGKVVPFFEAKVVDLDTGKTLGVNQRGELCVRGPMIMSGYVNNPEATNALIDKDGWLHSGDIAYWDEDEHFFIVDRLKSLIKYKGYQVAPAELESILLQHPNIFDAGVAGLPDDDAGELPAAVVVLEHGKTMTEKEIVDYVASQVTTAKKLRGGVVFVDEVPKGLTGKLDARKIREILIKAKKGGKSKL
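Biochemical qHTS of compounds, final roughly 60 µM downward over six points, against 10 nM purified firefly luciferase using Km concentrations of substrates (10 uM D-luciferin, 10 uM ATP) in Tris acetate pH 7.5 buffer; luminescence output.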
ELG1 genotoxic = genotoxicity induction in ELG1-luciferase HEK293T cells; Potency, µM (highest dose often 46 µM), for inactives: at the top dose activity change, positive = activation, most hits filed as activators; HEK293T ELG1-luciferase reporter, luminescence, 16 h; actives 1.3% (n = 330,000); further: % of control where 0% means no effect; nearly all actives have a fitted effect of over 60% in size
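Step 1: seed 2,000 HEK293T ELG1-luciferase cells per well. Step 2: add compound or DMSO, incubate 16 hr at 37 °C. Step 3: ONE-Glo, 30 min at room temperature, read luminescence.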
SMN2 splice up = SMN2 splice variant enhancement. HEK293 SMN2-luciferase splicing reporter, luminescence, 30-36 h. actives 2.8% (n = 210,000). Potency, µM (series often up to 46.1 µM), inactives show at the top dose activity change, positive = activation, usual class: activators; further: % of control where 0% means no effect; nearly all actives have a fitted effect of over 55% in size
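HEK293 cells carry an SMN2 minigene-luciferase reporter in which exon 7 inclusion puts luciferase in frame. Cells were seeded at 2000 cells/well, attached for 10-12 hours, then exposed to compounds for 30-36 hours at 37C before ONE-Glo luminescence.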
An asterisk follows results filed as active; u = inconclusive; x = not tested or not shown; [ ] = another dose, or the depositor's remark. The call rests on the fitted dose curve; in most records, active means well fitted curve in the direction sought with a large enough effect; inconclusive means small, poorly fitted or top-dose-only effect, or another doubt; inactive means no such curve, though single readings can be large; an effect the other way counts as inactive or inconclusive. Potency means the concentration at half of the fitted maximal effect.

SMILES	Rab9 prom act	NPC1 promoter act	FLuc counter	ELG1 genotoxic	SMN2 splice up
COc1ccc(O)c(C(=O)/C=C/c2cc3ccccc3o2)c1	-6.8%	-1.9%	u	x	x
COc1ccc(-c2cnnc(N/N=C/c3ccc(O)cc3)n2)cc1	18.3%	0.3%	1.69µM*	u	26.8%
CCN1C(=NCCOC)N[C@@H](c2ccccc2)[C@H](C(=O)OC)[C@H]1C	-1.4%	1.2%	1.9%	3.6%	x
COc1cccc2sc(Nc3nc(-c4ccccn4)cs3)nc12	u	21.5%	12µM*	9.3%	x
CCCCNC(=O)/C(C#N)=C/c1cccnc1	2.7%	4.5%	1.4%	13.0%	5.01µM*
Cn1c(=O)n(C)c2cc(NS(=O)(=O)c3ccc(C(C)(C)C)cc3)c(NCc3ccccc3)cc21	x	x	u	x	5.62µM*
CC(C)[C@H](NC(=O)[C@@H]1Cc2c([nH]c3ccccc23)C2c3ccccc3C(=O)N21)C(=O)NCC1CCCO1 (stereo partly specified)	-1.7%	-1.2%	1.5%	-2.1%	x
O=C(CSc1ccc(-c2ccco2)nn1)c1ccccc1	u	15.8%	26.9µM*	12.9%	18.3%
Cn1nnc2c(NCc3c(F)cccc3F)ncnc21	x	x	-5.9%	x	x
Cc1cc(NC(=O)c2ccoc2C)ccc1Br	u	u	7.57µM*	u	x
CCOC(=O)Cc1csc(NC(=O)c2ccc(C)o2)n1	10.7%	2.7%	-13.1%	u	-6.5%
COc1ccc(/C=N/Nc2snc(SC)c2C#N)cc1OC	2.82µM*	2.82µM*	2.13µM*	15.8%	u
O=[N+]([O-])c1ccccc1S(=O)(=O)Nc1ccc(-c2ccc(N3CCCC3)nn2)cc1	26.2%	-2.2%	-28.2%	20.2%	x
Cc1ccc(NC(=O)Cc2cccs2)cc1Cl	u	24.9%	19µM*	10.2%	x
COc1ccc(OC)c(NC(=O)CN(C)S(=O)(=O)c2ccc(Cl)cc2)c1	-19.7%	-0.3%	5.4%	-9.5%	-34.4%
Cc1ccc(C(=O)NC2=NCCS2)cc1Cl	1.26µM*	1.41µM*	6.75µM*	u	x
COC(=O)c1cccc(C(=O)Nc2cnc3ccccc3c2)n1	u	3.98µM*	23.9µM*	9.8%	-4.6%
O=c1c2ccccc2oc2nc(-c3ccco3)n(-c3ccccc3)c(=O)c12	u	u	3.5%	9.0%	12.6µM*
COc1ccc2c(c1)C(=O)CC(c1ccc(OC)c(OC)c1)O2 (stereo unspecified)	-0.3%	-4.3%	4.0%	-3.1%	x
COCc1nn2c(N)c(C#N)cnc2c1-c1ccccc1	-1.5%	-1.9%	13.5µM*	17.9%	29.1%
COc1ccc(CNC(=O)CCc2c(C)nc3c4cccnc4nn3c2C)cc1	x	x	0.7%	x	-7.9%
CCCOc1ccc(C(=O)Nc2ccc(C)cc2[N+](=O)[O-])cc1	u	u	-10.0%	3.0%	-14.6%
Cc1ccc(OCC(=O)Nc2cc(-c3cccc(C)c3)nn2-c2ccccc2)cc1	x	x	-0.5%	x	x
Cc1cccc(-c2noc(-c3ccccc3C(=O)NCC3CCCO3)n2)c1 (stereo unspecified)	15.2%	u	10.7µM*	1.3%	10.8%
COC(=O)c1c(-c2ccc(Cl)cc2)noc1N1CCN(c2ccc(OC)cc2)CC1	x	x	-2.5%	x	x
SMILES	Rab9 prom act	NPC1 promoter act	FLuc counter	ELG1 genotoxic	SMN2 splice up
O=C(Nc1cc2c(oc1=O)CCCC2=O)c1ccccc1	-3.9%	-2.7%	-9.2%	0.6%	12.7%
O=C1COc2cc(S(=O)(=O)NCc3ccco3)c(Cl)cc2N1	-5.7%	-1.3%	-0.5%	x	x
Nc1ncnc2nc(Sc3ccc(Cl)cc3)[nH]c12	-4.4%	-2.2%	-2.4%	0.8%	-27.5%
O=C(NNC(=S)Nc1ccccc1)c1cc(-c2cccnc2)nc2ccccc12	15.7%	-1.0%	13.5µM*	-3.1%	22.1%
Cc1nn(-c2ccccc2)c(Cl)c1/C=N/NC(=O)c1cccnc1	1.1%	-0.4%	13.5µM*	9.3%	u
CCc1ccc(NC(=O)c2sc3nc(C)c(Cl)c(C)c3c2NC(=O)c2ccccc2)cc1	x	x	1.2%	x	8.7%
COc1cccc2c(=O)c3ccoc3n(C)c12	-0.6%	-0.5%	-0.2%	5.6%	3.8%
Clc1ccc(-c2cn3cccnc3n2)cc1Cl	u	u	16.9µM*	u	u
CCOC(=O)c1cn[nH]c1NC(=S)Nc1ccc(OC)cc1	0.316µM*	0.282µM*	0.19µM*	u	x
CCCCCCCCNc1ncnc2ccccc12	-28.2%	-25.4%	-14.8%	-0.4%	-99.8%
CCOC(=O)c1cccc(NC(=O)/C=C/c2cccc([N+](=O)[O-])c2)c1	16.1%	-0.5%	-11.0%	1.8%	-22.2%
COc1ccc2c(c1)C(=O)CC(c1ccc3c(c1)OCCO3)O2 (stereo unspecified)	u	u	21.3µM*	14.5%	x
Cc1ccc(C(=O)c2cn(CC(=O)Nc3ccc(C)cc3Cl)c3nc(C)ccc3c2=O)cc1	x	x	-3.2%	x	x
Cc1ccccc1NC(=O)COC(=O)Cc1ccsc1	11.2%	-0.6%	-3.3%	0.5%	0.0%
CC1=C(C(=O)Nc2cc(C)ccn2)C(c2ccc(C)cc2)C2=C(CCCC2=O)N1 (stereo unspecified)	-6.6%	-1.7%	3.8%	12.9%	10µM*
COc1ccc(-c2c(C)nn3c(C(F)(F)F)cc(-c4ccccc4)nc23)cc1OC	x	x	-8.6%	x	1.0%
Cc1cc(=O)n2nc(-c3ccc(C(F)(F)F)cc3)sc2n1	u	u	u	3.98µM*	11.2µM*
CCOC(=O)C1CCN(C(=O)c2cc3cc4ccc(OC)cc4nc3o2)CC1	0.891µM*	0.631µM*	u	u	x
CCc1nc2cccnc2n1-c1ccc(CC(=O)Nc2ccccc2Cl)cc1	x	x	-9.4%	x	x
Cc1ccnc(NC(=O)c2ccc3c(c2)NC(=O)C(C)S3)c1 (stereo unspecified)	0.631µM*	0.708µM*	1.9µM*	u	x
Cc1ccc(N2C(=O)CSC23C(=O)N(CC(=O)Nc2ccccc2F)c2ccccc23)cc1C (stereo unspecified)	x	x	3.6%	x	x
COc1ccc2c(c1)O[C@H](c1ccc3c(c1)OCO3)[C@@H](O)C2=O	19.3%	20.8%	u	-0.9%	12.6µM*
O=C(NCc1cccs1)c1cc(C2CC2)on1	u	23.0%	u	23.1µM*	23.6%
Cc1ccc(Cl)cc1NC(=O)CCCn1c(=O)c2cccn2c2ccccc21	x	x	12µM*	x	x
COc1cc(-c2ccccc2)nc(N)n1	3.16µM*	u	u	16.4µM*	0.9%
O=C(NC(=S)Nc1cnc2ccccc2c1)c1ccccc1	3.55µM*	u	7.57µM*	u	11.2µM*
COc1ccc(C2c3[nH]c4ccccc4c3CCN2Cc2ccoc2)c(F)c1 (stereo unspecified)	-14.4%	4.8%	0.7%	-2.9%	x
Cc1cccc(C)c1NC(=O)/C(C#N)=C/c1ccc(-c2ccc(C(=O)O)cc2)o1	2.51µM*	0.631µM*	12µM*	u	x
COc1cccc2oc(-c3ccco3)cc(=O)c12	u	u	15.1µM*	u	15.8µM*
O=c1[nH]c2ccc(S(=O)(=O)NCc3ccccc3)cc2[nH]1	-3.1%	-8.4%	-1.8%	-0.2%	3.0%
